“And” between values parts separate entries of the source, which are not always exact repeats. Equal entries are not always repeated. Among all 3,200 compounds or so, about 300 (9.4%) showed activity. This excerpt belongs to a sample that is enriched for actives.
Test system: A673/TR/shEF
Assay: cell viability (LOESS-normalised, relative to median of negative controls) (log2 ratio); higher = more viable cells (less compound effect), active = hit call of the paper (over 3 MAD below the median)
Settings: treatment time: 72 h
Procedure, shortened: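 Doxycycline, present or absent from 24 h before compounds, was used to induce EWS-FLI1 shRNA knockdown in A673/TR/shEF Ewing sarcoma cells at 1,500 per well in 384-well plates. Cells then received library compounds at two or more concentrations, or DMSO controls, for three days. Viability was measured by CellTiter-Glo luminescence on an Envision reader, and per-plate LOESS correction, division by the negative-control median and log2 transformation followed.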

[1] = 0.25 µM, library screen: screen1, EWS-FLI1 expression: high (no doxycycline)
[2] = 0.25 µM, library screen: screen1, EWS-FLI1 expression: low (doxycycline-induced shRNA knockdown)
[3] = 2.5 µM, library screen: screen1, EWS-FLI1 expression: high (no doxycycline)
[4] = 2.5 µM, library screen: screen1, EWS-FLI1 expression: low (doxycycline-induced shRNA knockdown)
[5] = 0.025 µM, library screen: screen1, EWS-FLI1 expression: high (no doxycycline)
[6] = 0.025 µM, library screen: screen1, EWS-FLI1 expression: low (doxycycline-induced shRNA knockdown)
[7] = 25 µM, library screen: screen1, EWS-FLI1 expression: high (no doxycycline)
[8] = 25 µM, library screen: screen1, EWS-FLI1 expression: low (doxycycline-induced shRNA knockdown)
[9] = 0.25 µM, library screen: screen2, EWS-FLI1 expression: high (no doxycycline)
[10] = 0.25 µM, library screen: screen2, EWS-FLI1 expression: low (doxycycline-induced shRNA knockdown)
[11] = 2.5 µM, library screen: screen2, EWS-FLI1 expression: high (no doxycycline)
[12] = 2.5 µM, library screen: screen2, EWS-FLI1 expression: low (doxycycline-induced shRNA knockdown)

Measured: cell viability (log2)

CC(=O)c1c(C(C)=O)c(C)n(-c2cc(C)cc(C)c2)c1C
inactive: [1] 0.0993 | [2] 0.13 | [3] 0.0722 | [4] 0.0963

CC(C)N1C(=O)C(=Cc2ccc(F)cc2)SC1=S
inactive: [1] 0.0751 | [2] 0.059 | [3] 0.129 | [4] -0.0496

O=S(=O)(c1cccc2cnccc12)N1CCCNCC1
active: [3] -0.187 | [7] -0.284
0.333: [1]
0.279: [5]
inactive: [6] -0.0219 | [2] -0.0194 | [4] 0.0781 | [8] 0.0444

O=S(=O)(c1cccc2c(Cl)cccc12)N1CCCNCC1
inactive: [5] 0.198 | [6] -0.106 | [1] 0.179 | [2] -0.113 | [9] 0.275 | [10] 0.144 | [4] -0.13 | [11] 0.128 | [12] 0.122 | [8] -0.103
active: [3] -0.211 | [7] -0.331

c1cc(CN2CCCNCCNCCCNCC2)ccc1CN1CCCNCCNCCCNCC1
inactive: 0.103 µM, library screen: screen3, EWS-FLI1 expression: high (no doxycycline) 0.00595 | 0.103 µM, library screen: screen3, EWS-FLI1 expression: low (doxycycline-induced shRNA knockdown) 0.0496 | 0.308 µM, library screen: screen3, EWS-FLI1 expression: high (no doxycycline) 0.0705 | 0.308 µM, library screen: screen3, EWS-FLI1 expression: low (doxycycline-induced shRNA knockdown) 0.00482 | 0.926 µM, library screen: screen3, EWS-FLI1 expression: high (no doxycycline) 0.086 | 0.926 µM, library screen: screen3, EWS-FLI1 expression: low (doxycycline-induced shRNA knockdown) 0.0433 | 2.8 µM, library screen: screen3, EWS-FLI1 expression: high (no doxycycline) 0.0246 | 2.8 µM, library screen: screen3, EWS-FLI1 expression: low (doxycycline-induced shRNA knockdown) 0.0244 | 8.3 µM, library screen: screen3, EWS-FLI1 expression: high (no doxycycline) 0.0572 | 8.3 µM, library screen: screen3, EWS-FLI1 expression: low (doxycycline-induced shRNA knockdown) 0.0352 | 25 µM, library screen: screen3, EWS-FLI1 expression: high (no doxycycline) 0.0828 | 25 µM, library screen: screen3, EWS-FLI1 expression: low (doxycycline-induced shRNA knockdown) 0.0617

O=S(=O)(c1cccc2cnccc12)N1CCNCC1
inactive: [9] 0.166 | [10] 0.045 | [11] 0.145 | [12] 0.0254

CC1CNCCN1S(=O)(=O)c1cccc2cnccc12 (configuration not stated)
0.354: [5]
inactive: [6] 0.0557 | [2] 0.0236 | [9] 0.145 and 0.204 | [10] 0.0425 and 0.187 | [3] -0.0561 | [4] 0.0655 | [11] 0.0837 and 0.258 | [12] 0.0573 and 0.209 | [8] 0.112
active: [7] -0.155
0.301: [1]

O=S(=O)(c1cccc2c(I)cccc12)N1CCCNCC1
inactive: [5] 0.188 | [6] -0.167 | [1] 0.201 | [2] -0.255 | [9] 0.178 | [10] 0.133 | [4] -0.111 | [11] 0.0746 | [12] 0.0593
active: [3] -0.248 | [7] -0.335 | [8] -0.197

CC(C)CCC[C@@H](C)[C@H]1CC[C@H]2[C@@H]3CC[C@H]4C[C@H](O)CC[C@]4(C)[C@H]3CC[C@]12C
inactive: [1] 0.14 | [2] 0.0986 | [3] 0.118 | [4] 0.0759
